According to PubChem BioAssay (NCI):
Values joined by “and” are separate entries in the source; they are usually repeats but may differ in a detail not shown here. Identical values can stand only once. Compounds without any hit were thinned out: in the full panel of roughly 83,000, 20% have a hit.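 Method: cells in 96-well plates; compound added at one concentration; 48 h incubation; percent growth measured; values under 10 scored active.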 Active and inactive are the calls of the source.

Legend:
Assay in all cases: NCI-60 one-dose screen, 48 h (100 = growth as untreated, 0 = no growth, -100 = all killed)
HCT-15 colon = conditions: 10 µM
HT29 colon = conditions: 10 µM
SNB-75 CNS = conditions: 10 µM
SNB-19 CNS = conditions: 10 µM
U251 CNS = conditions: 10 µM unless noted
PC-3 prostate = conditions: 10 µM
SK-MEL-5 melanoma = conditions: 10 µM unless noted
UACC-62 melanoma = conditions: 10 µM
LOX IMVI melanoma = conditions: 10 µM unless noted
SK-MEL-28 melanoma = conditions: 10 µM
SK-MEL-2 melanoma = conditions: 10 µM
EKVX NSCLC = conditions: 10 µM
SN12C renal = conditions: 10 µM
UO-31 renal = conditions: 10 µM
TK-10 renal = conditions: 10 µM
ACHN renal = conditions: 10 µM
CAKI-1 renal = conditions: 10 µM
A498 renal = conditions: 10 µM
CCRF-CEM leukemia = conditions: 10 µM
MOLT-4 leukemia = conditions: 10 µM

CCCCCCCCCCCCSC(=NC)NC
growth (HCT-15 colon): -25.5% (active) and -28.8% (active)
growth (HT29 colon): 0.0905% (active) and 2.56% (active)
growth (SNB-75 CNS): 74.8% (inactive) and 82.3% (inactive)
growth (SNB-19 CNS): 42.6% (inactive) and 91.6% (inactive)
growth (U251 CNS): 8.04% (active) and 34.5% (inactive)
growth (PC-3 prostate): 42% (inactive) and 67.3% (inactive)
growth (SK-MEL-5 melanoma): -5.79% (active) and 69.5% (inactive)
growth (UACC-62 melanoma): -58.4% (active) and 61.4% (inactive)
growth (LOX IMVI melanoma): -39.5% (active) and 26.8% (inactive)
growth (SK-MEL-28 melanoma): 26.8% (inactive) and 68.5% (inactive)
growth (SK-MEL-2 melanoma): 79.2% (inactive) and 95.8% (inactive)
growth (EKVX NSCLC): 71.1% (inactive)
growth (SN12C renal): 39.4% (inactive) and 60.4% (inactive)
growth (UO-31 renal): 35.2% (inactive) and 49.6% (inactive)
growth (TK-10 renal): 62.1% (inactive) and 71.2% (inactive)
growth (ACHN renal): 43% (inactive) and 86.4% (inactive)
growth (CAKI-1 renal): 45.8% (inactive) and 73.6% (inactive)
growth (A498 renal): 72.3% (inactive)
growth (CCRF-CEM leukemia): 23.7% (inactive)
growth (MOLT-4 leukemia): 1.27% (active) and 19.1% (inactive)

Nc1c2ccccc2nc2ccccc12
growth (HCT-15 colon): 5.79% (active) and 15.8% (inactive) and 26.5% (inactive)
growth (HT29 colon): -21.6% (active) and 20.8% (inactive) and 19.9% (inactive)
growth (SNB-75 CNS): 33.1% (inactive) and 51.8% (inactive) and 89.3% (inactive)
growth (SNB-19 CNS): 22.5% (inactive) and 39.8% (inactive)
growth (U251 CNS): 6.74% (active) and 26.5% (inactive) and 34.7% (inactive)
growth (PC-3 prostate): 23.7% (inactive) and 9.05% (active) and 41.1% (inactive)
growth (SK-MEL-5 melanoma): 5.28% (active) and 19.7% (inactive) and 39.5% (inactive)
growth (UACC-62 melanoma): 13.9% (inactive) and 36.3% (inactive) and 27.3% (inactive)
growth (LOX IMVI melanoma): -53.7% (active) and 14.9% (inactive) and 12.4% (inactive)
growth (SK-MEL-28 melanoma): 18% (inactive) and 28.2% (inactive) and 82.1% (inactive)
growth (SK-MEL-2 melanoma): -33.8% (active) and 33.6% (inactive) and 51.8% (inactive)
growth (EKVX NSCLC): -24.1% (active) and 43.9% (inactive) and 57.3% (inactive)
growth (SN12C renal): 12% (inactive) and 33.2% (inactive) and 33.5% (inactive)
growth (UO-31 renal): 12.8% (inactive) and 11.1% (inactive) and 14.2% (inactive)
growth (TK-10 renal): -13.4% (active) and 48.2% (inactive)
growth (ACHN renal): 16.9% (inactive) and 25.5% (inactive)
growth (CAKI-1 renal): -37.7% (active) and 19.8% (inactive) and 21.5% (inactive)
growth (A498 renal): -0.261% (active) and 37.5% (inactive) and 18.3% (inactive)
growth (CCRF-CEM leukemia): 35.3% (inactive) and 20.5% (inactive) and 50.7% (inactive)
growth (MOLT-4 leukemia): 8.47% (active) and 10.2% (inactive) and 12.6% (inactive)

Cc1cc(O)c(C(C)C)cc1Cl
growth (HCT-15 colon): 106% (inactive)
growth (HT29 colon): 103% (inactive)
growth (SNB-75 CNS): 93.2% (inactive)
growth (SNB-19 CNS): 103% (inactive)
growth (U251 CNS): 101% (inactive)
growth (PC-3 prostate): 101% (inactive)
growth (SK-MEL-5 melanoma): 103% (inactive)
growth (UACC-62 melanoma): 103% (inactive)
growth (LOX IMVI melanoma): 98.3% (inactive)
growth (SK-MEL-28 melanoma): 105% (inactive)
growth (SK-MEL-2 melanoma): 117% (inactive)
growth (EKVX NSCLC): 103% (inactive)
growth (SN12C renal): 104% (inactive)
growth (UO-31 renal): 89.8% (inactive)
growth (TK-10 renal): 97.6% (inactive)
growth (ACHN renal): 106% (inactive)
growth (CAKI-1 renal): 99.7% (inactive)
growth (A498 renal): 118% (inactive)
growth (CCRF-CEM leukemia): 104% (inactive)
growth (MOLT-4 leukemia): 99% (inactive)

CCN1/C(=C/C=C/C=C/c2sc3ccccc3[n+]2CC)Sc2ccccc21
growth (HCT-15 colon): -20.9% (active)
growth (HT29 colon): -66.1% (active)
growth (SNB-75 CNS): -45.6% (active)
growth (SNB-19 CNS): -5.19% (active)
growth (U251 CNS): -6.94% (active)
growth (PC-3 prostate): 7.09% (active)
growth (SK-MEL-5 melanoma): -95.4% (active)
growth (UACC-62 melanoma): -74.6% (active)
growth (LOX IMVI melanoma): -57.5% (active)
growth (SK-MEL-28 melanoma): -56.6% (active)
growth (SK-MEL-2 melanoma): -59.1% (active)
growth (EKVX NSCLC): -31.9% (active)
growth (SN12C renal): -20.7% (active)
growth (UO-31 renal): -35.3% (active)
growth (TK-10 renal): -6.28% (active)
growth (ACHN renal): -45.6% (active)
growth (CAKI-1 renal): -0.841% (active)
growth (A498 renal): 9.48% (active)
growth (CCRF-CEM leukemia): 8.96% (active)
growth (MOLT-4 leukemia): -31.7% (active)

NC(=O)SCC(=O)NNc1ccccc1
growth (HCT-15 colon): 89.2% (inactive)
growth (HT29 colon): 103% (inactive)
growth (SNB-75 CNS): 92.5% (inactive)
growth (SNB-19 CNS): 108% (inactive)
growth (U251 CNS): 87.8% (inactive)
growth (PC-3 prostate): 85.7% (inactive)
growth (SK-MEL-5 melanoma): 103% (inactive)
growth (UACC-62 melanoma): 70.9% (inactive)
growth (LOX IMVI melanoma): 67.1% (inactive)
growth (SK-MEL-28 melanoma): 106% (inactive)
growth (SK-MEL-2 melanoma): 87.5% (inactive)
growth (EKVX NSCLC): 99.4% (inactive)
growth (SN12C renal): 94.9% (inactive)
growth (UO-31 renal): 78.9% (inactive)
growth (TK-10 renal): 95.5% (inactive)
growth (ACHN renal): 81.1% (inactive)
growth (CAKI-1 renal): 92.8% (inactive)
growth (A498 renal): 93.7% (inactive)
growth (CCRF-CEM leukemia): 90.4% (inactive)
growth (MOLT-4 leukemia): 111% (inactive)
